Most compounds without a hit are left out; they make up all but 4.1% or so of the library.
beta cell repl: inducers of beta-cell replication in MIN6 cells; proliferation, % at 10 µM; MIN6 cells proliferation, ATPlite luminescence, 48 h; cells starved in 0.2% serum; 100% = growth in 10% serum; AID 2380; 0.29% of 330,000 active;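 active = compounds whose signal lies at least 3.5 SD above the mean of all wells on their plate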
p-CIP stab down: p/CIP protein destabilization | Q05BA5 | F442A p/CIP-EGFP cells, EGFP fluorescence, 16 h | decrease of EGFP signal, % at 10 µM | 0.01% of 290,000 active;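 active = EGFP signal decrease of at least 30% at 10 µM or well 3 SD below plate mean, unless failing retest; inactive = the rest, including hits failing retest or dose response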
MPTP block: inhibitors of mitochondrial permeability transition pore | inhibition, % at 10 µM | AID 602449 | 1.4% of 360,000 active | isolated mouse mitochondria, Ca2+ swelling absorbance, 30 min;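 active = inhibition of 50% or more, scaled per plate between neutral and stimulator controls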
FAS-TE inh: inhibitors of human fatty acid synthase thioesterase domain. recombinant FAS-TE, OMFH fluorogenic substrate, fluorescence endpoint. AID 602261. P49327. 0.67% of 360,000 active. inhibition, % at 15 µM;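 active = compounds whose normalised, plate-corrected inhibition of enzyme fluorescence in the single-dose primary screen is 50% or more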
NR3A LBD binder: modulators (binders) of human NR3A ligand-binding domain | NR3A LBD differential scanning fluorimetry, Tm shift; 0% = protein alone, 100% = glycine-bound protein | 2.5% of 340,000 active | Tm shift relative to glycine control, % at 25 µM | AID 1259313;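 active = melting temperature shift of at least 10% of the positive control shift, at one fixed dose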
Each line names hits and unclear results; the compound was inactive in the other large screens.

Cc1ccc(C(C)NC(=O)/C(C#N)=C\c2c(C)[nH]c3ccccc23)cc1 (stereo unspecified)	NR3A LBD binder 17.3
COc1ccc(CCNC(=O)c2cccc(S(=O)(=O)N3CCCCC3)c2)cc1	none
COCOc1cccc(CN2CCC2(C)C(=O)Nc2ccc3c(c2)OCO3)c1 (stereo unspecified)	none (no result: beta cell repl, p-CIP stab down, NR3A LBD binder)
O=C(Nc1ccc2c(c1)OCCO2)c1cccs1	NR3A LBD binder 20
CC(=O)Nc1ccc(-c2nc3ccc(NC(C)=O)cc3o2)cc1	NR3A LBD binder 11
O=C(N/N=C/c1c[nH]c2ccccc12)c1ccc(Br)cc1	NR3A LBD binder 29.8
O=S(=O)(Nc1ccc(O)c(Sc2nc3ccccc3s2)c1)c1ccc(Cl)cc1	NR3A LBD binder 16.0
COc1ccc(-c2cc(C(=O)OCC(=O)Nc3ccc4c(c3)OCO4)c3ccccc3n2)cc1	NR3A LBD binder 15.0
N#C/C(=C/c1cccs1)c1nc2ccccc2[nH]1	NR3A LBD binder 15.4
COc1ccc(CNC(=O)/C=C/c2ccccc2[N+](=O)[O-])cc1	none
COc1ccc(OC)c(NC(=O)Cn2cc(C#N)c3cc(Br)ccc32)c1	NR3A LBD binder 15.1
CCOC(=O)c1c(NC(=O)C2CCCCC2)sc2c1CCN(C(C)C)C2	none
O=C(OCc1ccccc1)N1CCC2CC1c1cc(N3CCN(C(=S)NCCc4ccccc4)CC3)ccc12 (stereo unspecified)	none (no result: beta cell repl, p-CIP stab down, NR3A LBD binder)
CCOC(=O)C1CCCN(C(=O)c2ccc3ccccc3c2)CC1 (stereo unspecified)	none (no result: beta cell repl, p-CIP stab down, NR3A LBD binder)
C=C(C)COc1ccc(-c2n[nH]c(C)c2-c2ccc(Br)cc2)c(O)c1	NR3A LBD binder 32
Nc1nonc1-n1nnc(C(=O)N/N=C/c2ccccc2)c1CSc1ccc(Cl)cc1	NR3A LBD binder 29.7
COc1ccc(NC(=O)c2cc(C3CCCCN3C(=O)CCc3ccccc3)on2)c(C)c1 (stereo unspecified)	none (no result: beta cell repl, p-CIP stab down, NR3A LBD binder)
Cn1c(Cc2ccccc2)nc(=O)c2ccccc21	none (no result: beta cell repl, p-CIP stab down, NR3A LBD binder)
O=C(c1ccc(OC2CCN(Cc3ccccc3C(F)(F)F)CC2)cc1)N1CCCCC1	NR3A LBD binder 19
CCc1ccc(NC(=O)C(C)OC(=O)c2ccc(NS(=O)(=O)c3ccc(C)c([N+](=O)[O-])c3)cc2)cc1 (stereo unspecified)	NR3A LBD binder 13
Cc1ccc(C(=O)/C=C\C(=O)c2ccc(C)cc2)cc1	none (no result: beta cell repl)
O=C(CCCOc1ccc(Cl)cc1Cl)N/N=C/c1ccccc1O	NR3A LBD binder 18
CC(=O)c1ccc(NC(=O)C(C)OC(=O)c2ccc(NS(=O)(=O)c3ccc(F)c(F)c3)cc2)cc1 (stereo unspecified)	NR3A LBD binder 11
COc1ccc2[nH]c3c(c2c1)CCN1C(=O)N([C@@H](C)C(=O)NCc2ccco2)C(=O)[C@]31C	none
CC1(c2ccccc2)CC(C)(C)N2C(=O)C3(C(C#N)=C(N)Oc4cc(O)ccc43)c3cccc1c32 (stereo unspecified)	FAS-TE inh 52
N#C/C(=C(/O)c1ccc(Br)s1)c1nc2ccccc2[nH]1	none
CC(=O)Nc1ccc2c(c1)CCc1ccccc1-2	NR3A LBD binder 10
CCN(CC)c1ccc(/C=N/NC(=O)c2cc3ccccc3[nH]2)cc1	NR3A LBD binder 14
CCc1ccc(CCC(=O)Nc2ccc(OC)cc2)o1	NR3A LBD binder 32.5
Cc1ccc(-c2cnc(C(O)c3cc(F)cc(Cl)c3)[nH]2)cc1 (stereo unspecified)	none (no result: beta cell repl, p-CIP stab down, NR3A LBD binder)
O=C(/C=C/c1ccccc1[N+](=O)[O-])NCc1ccc(Cl)cc1	none
COc1ccc(NC(=O)c2cc3ccc4c5ccccc5[nH]c4c3cc2O)cc1	NR3A LBD binder 230
Cc1ccc(C)c(N(CC(=O)Nc2ccc(-c3nc4ccc(C)cc4s3)cc2)S(C)(=O)=O)c1	NR3A LBD binder 23.5
COc1ccc(C(=O)N(C)CCCC2CCCC2)cc1OC1CCN(C(C)C)CC1	none
COc1ccc(C(=O)NCCc2c[nH]c3ccccc23)cc1	NR3A LBD binder 10
COc1cc2c(cc1NC(=O)c1ccncc1)oc1ccccc12	NR3A LBD binder 22
CCCCNC(=O)C1c2ccccc2OCC(=O)N1Cc1ccc2c(c1)OCO2 (stereo unspecified)	none (no result: beta cell repl, p-CIP stab down, NR3A LBD binder)

Assay outcomes deposited in PubChem by Sanford-Burnham Center for Chemical Genomics.
